Calls of active or inactive are those of the source. Cut-off read from the data, not from the text of the source: active = inhibition above about 31%; inactive = the rest.

The term inhibition denotes the relative decrease from the control value, in per cent.

Sequence of N-formyl peptide receptor 2 (Homo sapiens) (P25090 whole entry, looked up): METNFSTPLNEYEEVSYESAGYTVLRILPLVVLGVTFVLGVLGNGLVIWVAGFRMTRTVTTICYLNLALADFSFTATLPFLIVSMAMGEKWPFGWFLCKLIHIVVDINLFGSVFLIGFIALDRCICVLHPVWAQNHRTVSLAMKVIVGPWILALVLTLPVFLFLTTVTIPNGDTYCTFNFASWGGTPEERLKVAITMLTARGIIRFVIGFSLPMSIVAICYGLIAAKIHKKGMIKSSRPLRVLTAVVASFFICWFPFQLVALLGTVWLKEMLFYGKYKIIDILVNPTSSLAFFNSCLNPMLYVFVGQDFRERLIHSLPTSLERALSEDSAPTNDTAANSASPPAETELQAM

This experiment has as its target N-formyl peptide receptor 2 (Homo sapiens) (UniProt P25090). Put plainly: FPRL1 fluorescent ligand binding inhibitors, cell-based, flow cytometry, single concentration (AID 765). Conditions: FPRL1-expressing cells, active compounds read high; at 5.1 µM unless noted. Background: Flow cytometry measures light scatter and fluorescence of single cells or particles in a stream.
Turning to `COc1ccc(-c2cn3cccnc3n2)cc1NC(=O)C1CCCCC1`, the inhibition was 1.2% [at 6.3 µM] (inactive).

In the case of `CCCC(=O)Nc1cccc(-c2cn3cccnc3n2)c1`, the inhibition was -2.8% [at 7.9 µM] (inactive).

Take `COc1ccc(-c2cn3cccnc3n2)cc1NC(=O)Cc1ccccc1`: the inhibition was 31.2% [at 6.2 µM] (active).

Take `CC(C)(C)OC(=O)N1CCN(c2nc(-c3ccccc3Cl)c3cc(Br)ccc3n2)CC1`: the inhibition was -9.1% [at 4.4 µM] (inactive).

For the compound `COc1cccc(-c2cc(C(F)(F)F)nc(N3CCN(C)CC3)n2)c1`, the inhibition was -18% [at 6.3 µM] (inactive).

As for `COc1ccc(-c2cn3cccnc3n2)cc1NC(=O)c1ccc(C(C)(C)C)cc1`, the inhibition was -1% [at 5.6 µM] (inactive).

On to `FC(F)(F)c1nc(N2CCN(Cc3ccccc3)CC2)nc2c1CCCCC2`, for which the inhibition was 11.8% [at 5.7 µM] (inactive).

As for `CCCCOc1ccc(C(=O)Nc2cc(-c3cn4cccnc4n3)ccc2OC)cc1`, the inhibition was 1.7% [at 5.3 µM] (inactive).

`Fc1ccc(-c2cc(C(F)(F)F)nc(N3CCN(c4cccc(Cl)c4)CC3)n2)cc1`: the inhibition was 19.5% (inactive).

Take `COc1ccccc1-c1cc(C(F)(F)F)nc(N2CCN(c3ccccc3OC)CC2)n1`: the inhibition was -2.8% [at 5 µM] (inactive).

As for `O=C(O)CCC(=O)N1CCN(c2nc(-c3ccccc3)c3ccccc3n2)CC1`, the inhibition is -3.2% [at 5.7 µM] (inactive).

For `O=C(O)CCC(=O)N1CCN(c2nc(-c3ccccc3)c3cc(Br)ccc3n2)CC1`, the inhibition is -3.9% [at 4.7 µM] (inactive).

Turning to `CC1CCc2nc(N3CCN(Cc4ccccc4)CC3)nc(C(F)(F)F)c2C1` (stereo not given), the inhibition is -10.7% [at 5.7 µM] (inactive).

In the case of `Cc1ccc(C(=O)N2CCN(c3nc(-c4ccccc4)c4cc(Br)ccc4n3)CC2)cc1`, the inhibition was 18% [at 4.6 µM] (inactive).

As for `CC(=O)N1CCN(c2nc(-c3ccccc3)c3cc(C)ccc3n2)CC1`, the inhibition was 5.6% [at 6.4 µM] (inactive).

In the case of `Clc1cccc(-c2nc(N3CCN(Cc4ccccc4)CC3)nc3c2COc2ccccc2-3)c1`, the inhibition is 0.5% [at 4.7 µM] (inactive).

As for `CCN1CCN(c2nc(-c3cccc(Cl)c3)c3c(n2)-c2ccccc2OC3)CC1`, the inhibition is -10.9% [at 5.5 µM] (inactive).

`Fc1ccc(-c2cc(C(F)(F)F)nc(N3CCN(C(c4ccccc4)c4ccccc4)CC3)n2)cc1`: the inhibition is -9.4% [at 4.5 µM] (inactive).

Turning to `COc1ccc(-c2cc(C(F)(F)F)nc(N3CCN(c4ccccc4)CC3)n2)cc1OC`, the inhibition was -5% [at 5 µM] (inactive).

Consider `COc1ccc(-c2cc(-c3ccc(F)cc3)nc(N3CCN(C)CC3)n2)cc1`, for which the inhibition was -2.6% [at 5.9 µM] (inactive).

Turning to `COc1ccc(-c2cc(C(F)(F)F)nc(N3CCN(C)CC3)n2)cc1`, the inhibition is -15.1% [at 6.3 µM] (inactive).

For `O=C(O)CCCC(=O)N1CCN(c2nc(-c3ccccc3)c3ccccc3n2)CC1`, the inhibition is -1.7% [at 5.5 µM] (inactive).

Regarding `O=C(c1cccc(F)c1)N1CCN(c2nc(-c3ccc(F)cc3)cc(C(F)(F)F)n2)CC1`, the inhibition is 2.3% [at 5 µM] (inactive).

Consider `CCOC(=O)N1CCN(c2nc(-c3ccc(Cl)cc3)cc(C(F)(F)F)n2)CC1`, for which the inhibition is -12% [at 5.4 µM] (inactive).

For the compound `Cc1ccccc1N1CCN(c2nc(-c3ccccc3)c3cc(Br)ccc3n2)CC1`, the inhibition is 0.2% [at 4.8 µM] (inactive).

(Values after PubChem BioAssay AID765 (NMMLSC, 2007).)
